Hit rate of the full screen: of about 310,000 compounds, about 14,000 (4.5%) showed an effect of 50% or more. The effect is printed as a negative number. For the sample, strong results were picked, then their nearest neighbours and some compounds at random.
molecular target: human ether-à-go-go-related gene (hERG) potassium channel (human, UniProt Q12809); experiment: primary screen, population patch clamp on CHO cells stably expressing hERG; higher = less effect of the substance
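Further: peak tail current of the secondary pulse compared with the same well before compound.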

Chain of human ether-à-go-go-related gene (hERG) potassium channel (Q12809 whole entry, looked up): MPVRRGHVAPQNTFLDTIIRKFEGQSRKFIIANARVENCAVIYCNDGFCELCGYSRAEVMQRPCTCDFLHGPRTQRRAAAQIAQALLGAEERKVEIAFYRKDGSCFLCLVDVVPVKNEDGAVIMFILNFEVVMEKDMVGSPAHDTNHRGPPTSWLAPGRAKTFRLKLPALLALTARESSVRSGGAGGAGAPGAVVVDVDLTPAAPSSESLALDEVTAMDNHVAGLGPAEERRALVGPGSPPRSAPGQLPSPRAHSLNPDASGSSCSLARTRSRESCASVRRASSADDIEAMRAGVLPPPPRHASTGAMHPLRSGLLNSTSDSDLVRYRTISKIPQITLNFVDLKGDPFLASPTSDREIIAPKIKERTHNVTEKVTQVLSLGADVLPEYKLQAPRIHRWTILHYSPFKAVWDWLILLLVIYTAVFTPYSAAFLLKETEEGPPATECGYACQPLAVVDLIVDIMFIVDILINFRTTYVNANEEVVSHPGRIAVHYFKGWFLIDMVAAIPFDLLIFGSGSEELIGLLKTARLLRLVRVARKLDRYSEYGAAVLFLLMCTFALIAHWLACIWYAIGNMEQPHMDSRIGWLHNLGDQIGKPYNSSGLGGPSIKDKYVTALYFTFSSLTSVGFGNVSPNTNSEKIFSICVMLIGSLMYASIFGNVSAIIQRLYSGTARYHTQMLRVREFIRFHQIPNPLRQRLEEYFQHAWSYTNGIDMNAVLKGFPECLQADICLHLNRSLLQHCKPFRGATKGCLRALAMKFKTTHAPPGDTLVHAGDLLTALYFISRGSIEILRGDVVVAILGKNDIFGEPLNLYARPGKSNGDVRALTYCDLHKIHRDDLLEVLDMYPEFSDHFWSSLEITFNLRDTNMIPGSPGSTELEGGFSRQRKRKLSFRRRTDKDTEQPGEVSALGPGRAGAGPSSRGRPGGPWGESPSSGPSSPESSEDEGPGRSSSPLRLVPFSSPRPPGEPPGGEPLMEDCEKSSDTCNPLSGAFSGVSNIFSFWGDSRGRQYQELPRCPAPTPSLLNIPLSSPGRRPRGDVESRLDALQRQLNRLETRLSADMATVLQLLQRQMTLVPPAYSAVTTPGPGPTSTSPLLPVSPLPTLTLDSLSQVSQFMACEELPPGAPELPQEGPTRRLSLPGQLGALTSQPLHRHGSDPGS

SMILES | hERG current change (%, negative = inhibition) at 10uM
CN(C)C=O.O=C(Nc1cccc(S(=O)(=O)NC2=NCCCCC2)c1)c1cc(-c2ccco2)nc2ccccc12 | 19.7%
O=C(NCCN1CCN(C(=O)c2ccc(Br)cc2)CC1)c1ccc(Br)cc1 | -71.3%
CCN(CC)c1ccc(NC(=O)CN2CCN(CC(=O)Nc3ccccc3OC)CC2)cc1 | -26.9%
COc1cc2cc(CN(CCc3ccccc3C)C(=S)NCCCN3CCOCC3)c(=O)[nH]c2cc1OC | -38.4%
CC(=O)Nc1c(C(=O)C2CC2)oc2ccccc12 | -7%
COC(=O)c1ccc(N2CCN(C)CC2)c([N+](=O)[O-])c1 | -63.4%
CC1=NNC(=O)C1C(c1cccc(O)c1)C(C#N)C#N (centres unmarked) | 14.3%
CCOc1ccc(-c2c(C)n([O-])c3c([n+]2=O)CCCC3)cc1 | -1.2%
CCN(CC)CCNC(=O)c1ccc(NC(=O)Cc2ccccc2F)cc1 | -6.75%
Cc1nc2nc(C)c(CCC(=O)N3CCN(c4ccccn4)CC3)c(C)n2n1 | -46.1%
O=C(NCc1ccccc1Cl)C1CCN(S(=O)(=O)c2cccs2)CC1 | -63.4%
Cc1ccc(-n2c(-c3ccc(Br)cc3)c[n+]3c2CCc2ccc4cccnc4c2-3)cc1.[Br-] | -74.2%
O=C(Nc1ccc(F)cc1)N1CCN(C/C=C/c2ccccc2)CC1 | -68.6%
COc1ccc(NC(=O)c2cc(-c3ccccn3)nc3ccccc23)cc1S(=O)(=O)N(C)C | -16.6%
O=C(CC1C(=O)NCCN1CC1CCCCC1)NCc1ccccc1Cl (centres unmarked) | -5.9%
O=C(Nc1ccc(F)c(F)c1)c1cccnc1 | 0.898%
NC(=O)COC(=O)c1ccc(-c2ccccc2)cc1 | 14.2%
CC1(C)Cc2c(cnn2-c2cccc(F)c2)C(NC(=O)c2csnn2)C1 (centres unmarked) | -78.3%
Cc1c(C(=O)NC2CCCCC2)sc2ncnc(N3CCN(c4ccccc4)CC3)c12 | 13.7%
O=C(/C=C/c1ccc([N+](=O)[O-])cc1)N1CCN(S(=O)(=O)c2cccs2)CC1 | -18.7%
COc1ccc2c(c1)C(=O)N(c1ccc(C)cc1C)C(=O)C2 | 7.6%
CCN(CC(=O)NCc1cccs1)CC(=O)Nc1c(Cl)ccc(C)c1Cl | -16.8%

SMILES | hERG current change (%, negative = inhibition) at 10uM
Cc1cccn2c(=O)c3cc(C(=O)NCC4CCCO4)c(=N)n(CCc4ccccc4)c3nc12 (centres unmarked) | -76.7%
O=c1[nH]c(O)c(C=Nc2ccccc2Oc2ccccc2)c(=O)[nH]1 | 15.9%
CCCCN(C)C(=O)C1CCN(C/C(C)=C/c2ccccc2)CC1.O=C(O)C(=O)O | -73.4%
O=C(O)c1ccc(S(=O)(=O)N2CCC(n3nnc4cc(C(F)(F)F)ccc43)CC2)cc1 | -37.7%
O=[N+]([O-])c1cccc(CN2CCN(c3ncccn3)CC2)c1 | -1.26%
CN(CC(=O)Nc1ccc(F)cc1)C(=O)COC(=O)C1=COCCO1 | -20%
CC1CCC(CN2C(Nc3ccccc3)=NC[C@@H]2C)CC1 (some centres unmarked) | -9.6%
CC(=O)N1CCC2(CC1)CC(=O)c1cc(OCC(=O)N3CCOCC3)ccc1O2 | -10.6%
O=C1CCCc2c1cc(C(=O)NCCCN1CCOCC1)c(=O)n2-c1ccc(Cl)cc1 | 1.59%
CCC(=O)c1cn(Cc2ccccc2C#N)c2ccccc12 | -24.2%
CCCCNC(=O)c1cn(C)c2ccc(S(=O)(=O)N3CC(C)CC(C)C3)cc2c1=O (centres unmarked) | 1.55%
Cc1cc(=O)oc2cc(OCC(=O)OC(C)C(=O)NC3CCCC3)ccc12 (centres unmarked) | 2.63%
CC(C)(C)n1nnnc1CN(Cc1cccnc1)Cc1ccccc1Cl | -33%
CCN1CCCC1CNCc1cc(OC)c(OC)c(OC)c1.Cl (centres unmarked) | 1.63%
Cc1nn(C(C)C(=O)Nc2sc3c(c2C#N)CCCC3)c(C)c1[N+](=O)[O-] (centres unmarked) | 12.1%
O=C(Cc1ccc(Cl)cc1)Nc1ccc(N2CCCC2)cc1 | 17.3%
COc1ccc(N2CCN(C(=O)CN3C(=O)C4CC=CCC4C3=O)CC2)cc1 (centres unmarked) | 12.3%
COc1ccc(/C=N/Nc2nnc(Cc3ccc(OC)c(OC)c3)c(=O)[nH]2)cc1OC | 18.9%
O=C(c1ccc(F)cc1)C1CCN(C(=S)Nc2ccc(F)cc2)CC1 | -57.2%
O=C(C1CCC1)N1CCC(O)(c2cccc(F)c2)CC1 | 14.6%
CCOc1ccc(NC(=O)COc2nsnc2N2CCCCC2)cc1 | 21.6%
Cc1ccc(NC(=S)N(CCN(C)C)Cc2cc3cc(C)cc(C)c3[nH]c2=O)cc1 | -7.41%

SMILES | hERG current change (%, negative = inhibition) at 10uM
COc1ccc(CCn2c(N3CCOCC3)nc3c2c(=O)[nH]c(=O)n3C)cc1 | -15.5%
O=C(Cn1cnc2c(nnn2Cc2ccccc2F)c1=O)NCC1CCCO1 (centres unmarked) | -3.88%
Cc1cc(C)nc(Nc2n[nH]c(C)n2)n1 | 16.4%
O=C(Nc1cc(S(=O)(=O)N2CCCCC2)ccc1N1CCCCC1)c1ccncc1 | -52.4%
COc1ccccc1N1CCN(CC(=O)Nc2ccc(CN3CCCCC3)cc2)CC1.Cl | -11.5%
O=C(CN(Cc1ccccc1)C(=O)c1csnn1)NCCc1ccccc1 | -18.9%
CCc1ccccc1SCc1noc(C(=O)NCC2CCCO2)c1C(=O)O (centres unmarked) | 2.36%
CCCC1=C(C(=O)OCC)C(c2c(C)nn(-c3ccccc3)c2Cl)C(C#N)=C(N)O1 (centres unmarked) | -16.1%
CC(=O)N1CCN(C(=O)c2oc3ccccc3c2C)CC1 | 8.84%
CC(NC(=O)c1ccco1)c1nc(-c2ccccc2Cl)no1 (centres unmarked) | 3.9%
O=C(C1CC(=O)N(c2ccc(F)cc2)C1)N1CCCCC1 (centres unmarked) | -0.378%
Cn1cc(CN2CCC(C(=O)Nc3cccc(-c4cscn4)c3)CC2)cn1 | 5.33%
COc1ccc(Cn2c(C)nc3c(c(=O)c4ccccc4n3C)c2=O)cc1 | -44.5%
Cc1ccc2nc(C)cc(N/N=C/c3cccc(O)c3)c2c1 | 12.4%
O=C(N1CCOCC1)N(Cc1ccco1)CC1CCCO1 (centres unmarked) | -48.5%
COc1cccc(CNC(=O)CCC2CCCN(C(=O)c3ccc(C)nc3)C2)c1 (centres unmarked) | 9.47%
CCS(=O)(=O)c1ncc(Cl)c(C(=O)Nc2ccc(S(=O)(=O)N(C)c3ccccc3)cc2)n1 | 15.5%
O=C(NNC1=NS(=O)(=O)c2ccccc21)c1cccc([N+](=O)[O-])c1 | 15%
CC(c1ccccc1)N(CCC(c1ccccc1)C1CCOC(C)(C)C1)C(=O)c1ccco1 (centres unmarked) | -22.2%
CCCC(=O)N1CCN(c2ccc([N+](=O)[O-])cc2Cl)CC1 | -52.2%
COc1ccc2[nH]c3c(=O)n(CCc4ccccc4)cnc3c2c1 | -6.62%
O=C(Cn1nc(C(=O)O)c2ccccc2c1=O)Nc1ccc(F)cc1 | 8.44%

SMILES | hERG current change (%, negative = inhibition) at 10uM
CC(C)CNC(=O)c1ccccc1NC(=O)CCSc1ccccc1 | -17.6%
c1ccc(CNc2ncnc3sccc23)cc1 | 9.9%
CCOC(=O)N1CCN(CC(=O)Nc2ccc(F)cc2F)CC1 | -28.6%
COc1ccc(-c2cc(=O)oc3cc(OC(C)C(=O)O)ccc23)cc1 (centres unmarked) | 6.26%
Cc1ccc2c(c1)C1CN(C)CCC1N2C(=S)Nc1cccnc1 (centres unmarked) | -14%
CC(C(=O)NCc1ccccn1)c1ccc([N+](=O)[O-])cc1 (centres unmarked) | -49.5%
CCOc1ccc(N2C(=O)CC(N3CCN(C4CCc5ccccc5C4)CC3)C2=O)cc1 (centres unmarked) | -71.5%
COC(=O)c1ccc(NS(=O)(=O)c2ccc(-c3cc(C)no3)s2)cc1 | 10.5%
CCOC(=O)c1cnc2ccc(OC)cc2c1Nc1ccc(N2CCN(C)CC2)cc1 | -18.2%
O=C(Nc1ccccc1C(=O)O)c1cc(S(=O)(=O)N2CCCCC2)cs1 | 10.1%
O=C(CCCC(=O)N(CC(=O)NC1CCCCC1)c1ccc(F)cc1)Nc1ccccn1 | 7.12%
CSCCC(NC(=O)c1ccccc1Cl)C(=O)N1CCN(C(C)=O)CC1 (centres unmarked) | -26.9%
O=C(c1ccccc1F)N1CCN(c2ccc([N+](=O)[O-])cc2-n2cccc2)CC1 | -23.1%
Cc1cccc(NC(=O)c2sc3ncn(CC(=O)N4CCN(c5ccccn5)CC4)c(=O)c3c2C)c1 | -61.4%
COc1ccc(-n2c(Cc3cccn3C)nnc2SCC(=O)Nc2ccc(F)cc2F)cc1 | -57.4%
CN(CCOc1ccccc1)CC(O)COc1ccccc1 (centres unmarked) | 10.8%
Cc1ccc(NC(=O)Cn2nnc3ccccc32)cc1 | 12.1%
Cc1ccc2c(c1)C1CN(C)CCC1N2C(=S)NC(=O)c1ccc(Br)cc1 (centres unmarked) | -67.1%
CCOc1cc2c(cc1OCC)C(c1ccc(OC)cc1)N(c1ccccc1)C(=O)C2 (centres unmarked) | -57.5%
Cc1cccc2c(=O)oc(-c3ccccc3Cl)nc12 | 14.2%

Reference: article PMC4336329 (PLoS ONE, 2015)
